Among the data in PubChem BioAssay AID1259374 (The Scripps Research Institute Molecular Screening Center, 2018) are inhibition values, retold here.

Where “and” joins values, the source holds several entries; their conditions need not be identical. Equal entries are not always repeated. Screen size: about 650,000 compounds; about 5,900 (0.91%) were called active. Rule as the data show it: active = inhibition above about 50%; inactive = the rest. What follows is part of a selection rich in actives, with near analogues and random picks from the rest.

This assay deals with Microphthalmia-associated transcription factor (Homo sapiens) (UniProt O75030). Description: MITF inhibitors, primary screen, biochemical, AlphaScreen, human (AID 1259374).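 Also: 0% = vehicle wells with protein.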 The settings on record: AlphaScreen MITF homodimerization, bead proximity signal; at 2.6 µM; active compounds read high. For orientation: Bead proximity is the source of the signal in Alpha formats.
Sequence of Microphthalmia-associated transcription factor (Homo sapiens) (O75030 whole entry, looked up): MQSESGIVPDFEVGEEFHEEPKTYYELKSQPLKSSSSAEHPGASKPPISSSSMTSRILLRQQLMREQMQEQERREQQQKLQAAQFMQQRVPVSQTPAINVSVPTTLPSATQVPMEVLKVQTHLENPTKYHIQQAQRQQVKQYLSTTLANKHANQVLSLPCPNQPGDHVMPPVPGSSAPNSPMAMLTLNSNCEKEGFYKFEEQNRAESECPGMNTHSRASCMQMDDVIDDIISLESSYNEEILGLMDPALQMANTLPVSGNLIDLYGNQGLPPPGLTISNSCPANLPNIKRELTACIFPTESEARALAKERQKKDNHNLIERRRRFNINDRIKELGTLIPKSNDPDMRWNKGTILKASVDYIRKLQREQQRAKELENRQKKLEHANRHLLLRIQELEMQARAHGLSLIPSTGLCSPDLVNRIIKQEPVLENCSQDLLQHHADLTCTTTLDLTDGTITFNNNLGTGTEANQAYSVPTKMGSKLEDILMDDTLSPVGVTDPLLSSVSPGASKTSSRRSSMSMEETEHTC
In the case of `C/C(=N\Nc1ccc(Cl)c(C(=O)O)c1)c1ccc([N+](=O)[O-])cc1`, the inhibition (commonly the relative decrease from the control value, in per cent) is 0.79% (inactive).
For `Cc1cc(NC(=O)CNCCCN(C)C)no1` the value was 64.8% (active).
In the case of `NS(=O)(=O)c1ccc2nc(NC(=O)COc3ccccc3)sc2c1` it was 5.22% (inactive).
In the case of `O=C1CCCN1CCn1cnc2c(Nc3ccc(N4CCOCC4)cc3)nc(NCc3ccc4c(c3)OCO4)nc21` it was 15.2% (inactive); in that of `Cc1nnc(SCC(=O)N2c3ccccc3Sc3ccccc32)nc1C`, -1.53% (inactive).
With `CN(c1ccccc1)C(C(=O)Nc1ccc2c(c1)OCCO2)c1ccccc1` (configuration not stated), the inhibition is 17.5% (inactive).
For `CCCS(=O)(=O)N1CCN(c2ccc(C)nn2)CC1` the value was 1.44% (inactive).
For `CCS(=O)(=O)N1CCN(c2cccc(Cl)c2)CC1` the value was -3.13% (inactive).
For `CCCCC(=O)Nc1nc(-c2ccc(I)cc2)cs1` the value was -1.42% (inactive); for `CCOc1ccc(CN2CCN(C(=O)c3cccc(Cl)c3)CC2)cc1`, 58.5% (active).
In the case of `Cc1ccc(C)c(OCCN2CCOCC2)c1C`, the inhibition was 54.9% (active).
For `COc1ccc(OC)c(CN2CCN(Cc3ccc(Cl)cc3)CC2)c1` the value was 82.1% (active).
For `c1nc(SCc2ccc3c(c2)OCO3)c2[nH]cnc2n1` the value was 5.04% (inactive); for `O=C(CN1C(=O)CCC1=O)Nc1ccc(O)c(-c2nc3ccccc3s2)c1`, 0.38% (inactive).
For the compound `O=C1c2ccccc2C(=O)N1CCSc1nc2sc3c(c2c(=O)n1-c1ccccc1)CCCC3`, the inhibition was -1.49% (inactive).
In the case of `O=C(O)CNC(=O)/C(=C/c1ccc2c(c1)OCO2)NC(=O)c1cccc(Br)c1` it was -6.12% (inactive); in that of `COc1cccc(OC)c1C(=O)Nc1ccc(Cl)cn1`, -14.5% (inactive); in that of `CSc1ccc(CCNC(=O)c2cc3ccccn3n2)cc1`, -9.21% (inactive).
In the case of `COc1ccc(CN2CCC(C(=O)N3CCN(Cc4ccccc4)CC3)CC2)cc1` it was 52% (active); in that of `COc1ccc2nc(N3CCN(CCNC(=O)c4ccco4)CC3)sc2c1`, -9.88% (inactive); in that of `Cc1cc(C)c(S(=O)(=O)N(C)CCO)cc1N(C)S(=O)(=O)c1ccc(Cl)cc1`, -12% (inactive).
For `CCCS(=O)(=O)N1CCN=C1SCc1cccc(Cl)c1` the value was 18.8% (inactive).
For `O=c1[nH]nc(SCc2cn3cc(Cl)ccc3n2)c(=O)[nH]1`, the inhibition was -5.72% (inactive).
For `Cc1ccc(NC(=O)COC(=O)CCC(=O)Nc2sc3c(c2C(N)=O)CCC3)cc1F` the value was 84.3% (active); for `OC[C@@H]1CCCN1Cc1nc(-c2ccccn2)no1`, 7.1% (inactive); for `N#C/C(=C(/O)c1cc(-c2ccccc2)nc2ccccc12)c1nc2ccccc2[nH]1`, -0.49% (inactive).
Take `COc1ccc(C2CC(=O)C3=C(C2)Nc2ccccc2N(C(=O)c2ccc(Cl)c(Cl)c2)C3c2ccc(C)cc2)cc1` (configuration not stated): the inhibition is -2.68% (inactive).
In the case of `CCOC(=O)C(C)Oc1cccc2c(=O)n(CC(=O)Nc3ccc(C)c(Cl)c3)ccc12` (configuration not stated), the inhibition was -3.54% (inactive).
In the case of `CCN(C(=O)Cc1nc(N)n[nH]1)C1(C(=O)Nc2ccccc2)CCCCC1` it was 68.5% (active); in that of `Cc1cccc(OCCN2CCNCC2)c1C`, 73.1% (active).
For `CCOc1ccc2[nH]c(=O)c(CN(CCO)C(=O)c3ccco3)cc2c1` the value was 6.48% (inactive); for `O=C(Oc1ccc2sc(=O)oc2c1)c1cccc(C(F)(F)F)c1`, -7.72% (inactive).
For `Cc1cc([N+](=O)[O-])cc2c1NC(C(=O)O)C1CC=CC21` (configuration not stated) the value was 24.6% (inactive); for `COCCn1nnnc1C(c1ccc(F)cc1)N1CCN(c2ccccc2OC)CC1` (configuration not stated), -3.53% (inactive).
Take `c1ccc(OCCCCn2nnc(-c3ccncc3)n2)cc1`: the inhibition is 10.3% (inactive).
For `CC1=CC(C)(C)N2C(=O)C(=O)c3cc(OC(=O)C(C)(C)C)cc1c32` the value was -9.06% (inactive); for `CC1=C(C#N)C(=O)NC(=O)/C1=C\c1ccc(-c2ccc(Cl)c(C(=O)O)c2)o1`, 77.7% (active).
In the case of `C=CCNC(=O)c1cc2cc(Cl)ccc2oc1=O` it was 12.4% (inactive); in that of `O=C(Cc1cccc(Cl)c1)NCc1ccccc1`, -1.38% (inactive); in that of `Cc1cc(C(C)(C)C)ccc1OCCOCCNCCN`, 5.37% (inactive).
In the case of `COc1ccccc1/C=C1\SC(=S)N(CCC(=O)Nc2nc(C)cs2)C1=O` it was 13.4% (inactive); in that of `COc1ccc(N2CCN(Cc3coc4ccc(Cl)cc4c3=O)CC2)cc1`, 10.4% (inactive).
For the compound `CCOc1cccc(/C=N/NC(=O)COc2cccc(C)c2C)c1O`, the inhibition was 2.99% (inactive).
In the case of `COc1cc([N+](=O)[O-])ccc1NC(=O)/C=C/c1ccc(F)cc1` it was 0.43% (inactive); in that of `CCOC(=O)c1ccc(Nc2ncnc3c2cnn3-c2ccccc2)cc1`, 15.3% (inactive).
In the case of `Cc1nc(NC2CC2)cc(-c2ccc(F)cc2)n1` it was 52.6% (active); in that of `COc1ccc(C(=O)COC(=O)c2c3c(nc4ccccc24)CCCC3)cc1OC`, 0.37% (inactive); in that of `COc1cc(CN2CCN(c3ccccc3OC)CC2)cc(OC)c1`, 10.9% (inactive).
As to `COc1ccc(CCCOC(Cn2ccnc2)c2ccc(OC)cc2)cc1` (configuration not stated), the inhibition is -16.1% (inactive) and 0.54% (inactive).
As for `CCOc1cccc(/C=N/NC(=S)NCCN2CCOCC2)c1O`, the inhibition is 63.2% (active).
For `Cc1nn(C)c(C)c1-c1cc(C(=O)NCCO)ccn1` the value was 8.26% (inactive); for `CC(C)(C)c1ccc(OCC(=O)OCC(=O)Nc2sc3c(c2C(N)=O)CCC3)cc1`, 0.98% (inactive).
For `O=C(COc1ccc2c3c(c(=O)oc2c1)CCC3)Nc1cccc2ncccc12` the value was 2.18% (inactive).
For the compound `OCCOCCN1CCN(Cc2ccc(Cl)cc2)CC1`, the inhibition is 82.7% (active).
In the case of `O=C(CCN1C(=O)/C(=C\c2ccco2)SC1=S)Nc1cccc(C(=O)O)c1` it was 2.65% (inactive); in that of `O=C(O)C1C2C=CC(O2)C1C(=O)Nc1nccs1` (configuration not stated), 81.7% (active).
For `O=C(CC1(c2ccccc2F)CC(=O)N(C2CCCCC2)C1=O)N1CCOCC1` (configuration not stated) the value was -8.12% (inactive); for `O=C(NCCc1ccccc1)c1ccc(Cn2c(=S)[nH]c3cc4c(cc3c2=O)OCO4)cc1`, 13.8% (inactive).
In the case of `CCCCc1ccc(Nc2nc3ccccc3nc2NS(=O)(=O)c2ccc(Cl)cc2)cc1`, the inhibition is 1.24% (inactive).
In the case of `O=C(Nc1ccc(C(=O)N2CCCCC2)cc1)c1cccc(I)c1` it was -4.21% (inactive).
In the case of `CC(Oc1ccc(Br)cc1)C(=O)N/N=C/c1ccccc1O` (configuration not stated) it was -6.74% (inactive); in that of `c1ccc2c(-c3nc(Nc4ccc(N5CCOCC5)cc4)c4ncn(C5CCCCC5)c4n3)csc2c1`, 1.65% (inactive).
